Experimental data as given in the supplement of paper PMC11732987, “Enantioselective OTUD7B fragment discovery through chemoproteomics screening and high-throughput optimisation” (Communications Chemistry, 2025).

What was measured:
Assay in all cases: log2 ratio of Biotin-Ahx-Ub-VS probe labelling (fragment/DMSO); higher = less target engagement (more negative = stronger competition), active = hit call of the paper (q ≤ 0.05, log2 ratio ≤ -1)
Conditions in all cases: compound concentration: 200 uM; treatment time: 3 h
[1] = target: USP34 (UniProt Q70CQ2)
How it was run: (§1)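 Labelled DUBs from HEK293T lysate were NeutrAvidin-enriched, digested with LysC and trypsin, and run by diaPASEF LC-MS/MS. Before that, each 495 µg sample in Tris/CHAPS/IGEPAL buffer with protease inhibitors was treated in triplicate with fragment at 200 µM or vehicle for 3 h, then with Biotin-Ahx-Ub-VS at 0.5 µM final for 1 h. Values are average log2 ratios of fragment over vehicle by unpaired t-test, based on global-median-normalised Spectronaut label-free quantities from proteins with ≥2 unique peptides.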

[2] = target: T1, USP36 (UniProt Q9P275)
T1 sequence (whole entry): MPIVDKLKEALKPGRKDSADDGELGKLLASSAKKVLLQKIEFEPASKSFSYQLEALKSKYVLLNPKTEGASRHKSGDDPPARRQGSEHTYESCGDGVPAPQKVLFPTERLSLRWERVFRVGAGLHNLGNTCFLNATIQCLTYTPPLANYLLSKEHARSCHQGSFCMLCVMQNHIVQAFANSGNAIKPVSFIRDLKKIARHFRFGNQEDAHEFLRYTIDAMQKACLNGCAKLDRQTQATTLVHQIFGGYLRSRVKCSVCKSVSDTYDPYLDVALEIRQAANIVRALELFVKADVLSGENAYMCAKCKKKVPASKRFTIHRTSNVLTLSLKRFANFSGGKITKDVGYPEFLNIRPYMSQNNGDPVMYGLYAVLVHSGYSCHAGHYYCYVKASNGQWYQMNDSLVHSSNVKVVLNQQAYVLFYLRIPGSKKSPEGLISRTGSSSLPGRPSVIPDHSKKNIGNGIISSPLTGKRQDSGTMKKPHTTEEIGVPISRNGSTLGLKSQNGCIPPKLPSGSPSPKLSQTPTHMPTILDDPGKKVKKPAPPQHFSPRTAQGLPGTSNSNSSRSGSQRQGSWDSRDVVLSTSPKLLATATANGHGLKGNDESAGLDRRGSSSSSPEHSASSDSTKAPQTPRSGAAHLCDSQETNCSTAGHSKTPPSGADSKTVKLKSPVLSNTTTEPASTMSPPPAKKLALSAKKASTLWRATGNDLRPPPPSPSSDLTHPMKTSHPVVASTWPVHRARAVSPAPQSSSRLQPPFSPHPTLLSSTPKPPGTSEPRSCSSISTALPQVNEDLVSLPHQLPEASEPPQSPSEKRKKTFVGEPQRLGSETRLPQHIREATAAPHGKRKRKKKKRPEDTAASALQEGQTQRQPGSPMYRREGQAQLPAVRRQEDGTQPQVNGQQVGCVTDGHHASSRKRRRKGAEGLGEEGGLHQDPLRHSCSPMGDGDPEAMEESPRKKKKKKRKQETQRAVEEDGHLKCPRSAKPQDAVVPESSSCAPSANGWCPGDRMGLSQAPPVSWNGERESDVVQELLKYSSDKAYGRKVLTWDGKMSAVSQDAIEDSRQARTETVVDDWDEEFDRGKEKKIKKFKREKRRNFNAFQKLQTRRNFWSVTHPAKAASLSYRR
How it was run: as §1

[3] = target: T2, USP38 (UniProt Q8NB14)
T2 sequence (whole entry): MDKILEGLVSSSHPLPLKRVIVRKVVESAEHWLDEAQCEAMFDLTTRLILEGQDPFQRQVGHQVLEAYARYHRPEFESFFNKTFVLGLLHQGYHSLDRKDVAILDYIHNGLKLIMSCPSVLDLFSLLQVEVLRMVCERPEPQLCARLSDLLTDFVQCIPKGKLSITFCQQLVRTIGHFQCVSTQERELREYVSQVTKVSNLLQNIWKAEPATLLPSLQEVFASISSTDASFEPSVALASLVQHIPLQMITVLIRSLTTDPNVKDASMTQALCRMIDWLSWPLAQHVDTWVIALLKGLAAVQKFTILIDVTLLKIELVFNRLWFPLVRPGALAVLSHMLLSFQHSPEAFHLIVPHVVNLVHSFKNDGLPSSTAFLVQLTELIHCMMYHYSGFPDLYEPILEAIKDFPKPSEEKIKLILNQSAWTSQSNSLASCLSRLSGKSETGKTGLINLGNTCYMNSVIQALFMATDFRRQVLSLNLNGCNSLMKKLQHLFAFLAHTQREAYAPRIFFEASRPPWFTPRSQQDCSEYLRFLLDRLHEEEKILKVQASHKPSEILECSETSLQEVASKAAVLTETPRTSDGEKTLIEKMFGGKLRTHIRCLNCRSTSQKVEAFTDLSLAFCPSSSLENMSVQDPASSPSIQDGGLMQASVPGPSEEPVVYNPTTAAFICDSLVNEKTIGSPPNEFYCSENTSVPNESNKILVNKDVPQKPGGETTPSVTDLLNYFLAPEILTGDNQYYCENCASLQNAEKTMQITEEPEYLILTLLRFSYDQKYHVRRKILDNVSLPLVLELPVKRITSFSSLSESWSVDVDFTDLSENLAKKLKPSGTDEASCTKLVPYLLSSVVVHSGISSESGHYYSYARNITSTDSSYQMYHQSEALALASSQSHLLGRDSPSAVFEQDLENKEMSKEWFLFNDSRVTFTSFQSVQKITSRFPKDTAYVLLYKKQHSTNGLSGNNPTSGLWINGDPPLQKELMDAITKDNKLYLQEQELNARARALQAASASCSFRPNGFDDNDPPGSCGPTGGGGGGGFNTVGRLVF
How it was run: as §1

[4] = target: T3, USP39 (UniProt Q53GS9)
T3 sequence (whole entry): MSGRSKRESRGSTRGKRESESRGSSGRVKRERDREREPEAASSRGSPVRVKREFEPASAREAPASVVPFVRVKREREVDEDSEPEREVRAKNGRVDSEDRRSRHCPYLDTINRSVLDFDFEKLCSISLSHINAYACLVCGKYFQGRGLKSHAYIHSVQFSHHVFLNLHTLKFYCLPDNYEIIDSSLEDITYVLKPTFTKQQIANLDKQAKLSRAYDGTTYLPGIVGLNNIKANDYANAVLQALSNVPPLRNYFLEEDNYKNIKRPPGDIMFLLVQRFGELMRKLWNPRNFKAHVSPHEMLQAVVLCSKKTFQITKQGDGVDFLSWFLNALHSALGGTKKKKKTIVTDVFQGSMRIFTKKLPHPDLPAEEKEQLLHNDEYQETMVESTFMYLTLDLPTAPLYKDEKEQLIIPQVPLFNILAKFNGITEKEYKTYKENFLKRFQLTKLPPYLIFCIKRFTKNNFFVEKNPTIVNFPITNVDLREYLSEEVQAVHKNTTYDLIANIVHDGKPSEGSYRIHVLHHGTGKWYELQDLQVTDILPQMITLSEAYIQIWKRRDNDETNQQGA
How it was run: as §1

[5] = target: T4, USP4 (UniProt Q13107)
T4 sequence (whole entry): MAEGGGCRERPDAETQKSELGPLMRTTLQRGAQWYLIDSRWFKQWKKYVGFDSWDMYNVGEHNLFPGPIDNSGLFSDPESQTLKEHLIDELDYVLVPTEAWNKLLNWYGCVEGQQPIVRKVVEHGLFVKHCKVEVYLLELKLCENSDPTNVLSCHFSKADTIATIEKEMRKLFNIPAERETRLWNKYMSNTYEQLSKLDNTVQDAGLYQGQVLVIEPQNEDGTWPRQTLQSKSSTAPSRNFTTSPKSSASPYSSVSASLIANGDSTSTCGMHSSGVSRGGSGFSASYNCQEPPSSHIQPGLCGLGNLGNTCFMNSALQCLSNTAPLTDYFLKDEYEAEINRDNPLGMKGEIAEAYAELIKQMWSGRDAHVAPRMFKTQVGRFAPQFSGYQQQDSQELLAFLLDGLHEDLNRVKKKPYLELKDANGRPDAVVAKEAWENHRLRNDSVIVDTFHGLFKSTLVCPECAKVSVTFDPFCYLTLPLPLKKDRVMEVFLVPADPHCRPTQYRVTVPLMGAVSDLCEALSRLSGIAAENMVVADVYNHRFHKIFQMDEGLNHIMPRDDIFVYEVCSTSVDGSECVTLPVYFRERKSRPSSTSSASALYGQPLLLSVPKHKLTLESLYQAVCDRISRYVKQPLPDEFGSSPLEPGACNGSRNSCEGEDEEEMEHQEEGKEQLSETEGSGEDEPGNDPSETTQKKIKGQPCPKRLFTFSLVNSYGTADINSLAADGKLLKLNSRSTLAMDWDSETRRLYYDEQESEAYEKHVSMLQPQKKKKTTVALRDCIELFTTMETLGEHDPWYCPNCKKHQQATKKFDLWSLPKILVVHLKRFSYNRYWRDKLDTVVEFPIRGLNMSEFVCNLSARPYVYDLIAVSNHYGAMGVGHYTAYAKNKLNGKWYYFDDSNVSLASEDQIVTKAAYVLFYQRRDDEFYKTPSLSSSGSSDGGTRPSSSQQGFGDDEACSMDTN
How it was run: as §1

Measured: log2 ratio of Biotin-Ahx-Ub-VS probe labelling

USP34, sequence (Q70CQ2 whole entry, the tested form may be a part): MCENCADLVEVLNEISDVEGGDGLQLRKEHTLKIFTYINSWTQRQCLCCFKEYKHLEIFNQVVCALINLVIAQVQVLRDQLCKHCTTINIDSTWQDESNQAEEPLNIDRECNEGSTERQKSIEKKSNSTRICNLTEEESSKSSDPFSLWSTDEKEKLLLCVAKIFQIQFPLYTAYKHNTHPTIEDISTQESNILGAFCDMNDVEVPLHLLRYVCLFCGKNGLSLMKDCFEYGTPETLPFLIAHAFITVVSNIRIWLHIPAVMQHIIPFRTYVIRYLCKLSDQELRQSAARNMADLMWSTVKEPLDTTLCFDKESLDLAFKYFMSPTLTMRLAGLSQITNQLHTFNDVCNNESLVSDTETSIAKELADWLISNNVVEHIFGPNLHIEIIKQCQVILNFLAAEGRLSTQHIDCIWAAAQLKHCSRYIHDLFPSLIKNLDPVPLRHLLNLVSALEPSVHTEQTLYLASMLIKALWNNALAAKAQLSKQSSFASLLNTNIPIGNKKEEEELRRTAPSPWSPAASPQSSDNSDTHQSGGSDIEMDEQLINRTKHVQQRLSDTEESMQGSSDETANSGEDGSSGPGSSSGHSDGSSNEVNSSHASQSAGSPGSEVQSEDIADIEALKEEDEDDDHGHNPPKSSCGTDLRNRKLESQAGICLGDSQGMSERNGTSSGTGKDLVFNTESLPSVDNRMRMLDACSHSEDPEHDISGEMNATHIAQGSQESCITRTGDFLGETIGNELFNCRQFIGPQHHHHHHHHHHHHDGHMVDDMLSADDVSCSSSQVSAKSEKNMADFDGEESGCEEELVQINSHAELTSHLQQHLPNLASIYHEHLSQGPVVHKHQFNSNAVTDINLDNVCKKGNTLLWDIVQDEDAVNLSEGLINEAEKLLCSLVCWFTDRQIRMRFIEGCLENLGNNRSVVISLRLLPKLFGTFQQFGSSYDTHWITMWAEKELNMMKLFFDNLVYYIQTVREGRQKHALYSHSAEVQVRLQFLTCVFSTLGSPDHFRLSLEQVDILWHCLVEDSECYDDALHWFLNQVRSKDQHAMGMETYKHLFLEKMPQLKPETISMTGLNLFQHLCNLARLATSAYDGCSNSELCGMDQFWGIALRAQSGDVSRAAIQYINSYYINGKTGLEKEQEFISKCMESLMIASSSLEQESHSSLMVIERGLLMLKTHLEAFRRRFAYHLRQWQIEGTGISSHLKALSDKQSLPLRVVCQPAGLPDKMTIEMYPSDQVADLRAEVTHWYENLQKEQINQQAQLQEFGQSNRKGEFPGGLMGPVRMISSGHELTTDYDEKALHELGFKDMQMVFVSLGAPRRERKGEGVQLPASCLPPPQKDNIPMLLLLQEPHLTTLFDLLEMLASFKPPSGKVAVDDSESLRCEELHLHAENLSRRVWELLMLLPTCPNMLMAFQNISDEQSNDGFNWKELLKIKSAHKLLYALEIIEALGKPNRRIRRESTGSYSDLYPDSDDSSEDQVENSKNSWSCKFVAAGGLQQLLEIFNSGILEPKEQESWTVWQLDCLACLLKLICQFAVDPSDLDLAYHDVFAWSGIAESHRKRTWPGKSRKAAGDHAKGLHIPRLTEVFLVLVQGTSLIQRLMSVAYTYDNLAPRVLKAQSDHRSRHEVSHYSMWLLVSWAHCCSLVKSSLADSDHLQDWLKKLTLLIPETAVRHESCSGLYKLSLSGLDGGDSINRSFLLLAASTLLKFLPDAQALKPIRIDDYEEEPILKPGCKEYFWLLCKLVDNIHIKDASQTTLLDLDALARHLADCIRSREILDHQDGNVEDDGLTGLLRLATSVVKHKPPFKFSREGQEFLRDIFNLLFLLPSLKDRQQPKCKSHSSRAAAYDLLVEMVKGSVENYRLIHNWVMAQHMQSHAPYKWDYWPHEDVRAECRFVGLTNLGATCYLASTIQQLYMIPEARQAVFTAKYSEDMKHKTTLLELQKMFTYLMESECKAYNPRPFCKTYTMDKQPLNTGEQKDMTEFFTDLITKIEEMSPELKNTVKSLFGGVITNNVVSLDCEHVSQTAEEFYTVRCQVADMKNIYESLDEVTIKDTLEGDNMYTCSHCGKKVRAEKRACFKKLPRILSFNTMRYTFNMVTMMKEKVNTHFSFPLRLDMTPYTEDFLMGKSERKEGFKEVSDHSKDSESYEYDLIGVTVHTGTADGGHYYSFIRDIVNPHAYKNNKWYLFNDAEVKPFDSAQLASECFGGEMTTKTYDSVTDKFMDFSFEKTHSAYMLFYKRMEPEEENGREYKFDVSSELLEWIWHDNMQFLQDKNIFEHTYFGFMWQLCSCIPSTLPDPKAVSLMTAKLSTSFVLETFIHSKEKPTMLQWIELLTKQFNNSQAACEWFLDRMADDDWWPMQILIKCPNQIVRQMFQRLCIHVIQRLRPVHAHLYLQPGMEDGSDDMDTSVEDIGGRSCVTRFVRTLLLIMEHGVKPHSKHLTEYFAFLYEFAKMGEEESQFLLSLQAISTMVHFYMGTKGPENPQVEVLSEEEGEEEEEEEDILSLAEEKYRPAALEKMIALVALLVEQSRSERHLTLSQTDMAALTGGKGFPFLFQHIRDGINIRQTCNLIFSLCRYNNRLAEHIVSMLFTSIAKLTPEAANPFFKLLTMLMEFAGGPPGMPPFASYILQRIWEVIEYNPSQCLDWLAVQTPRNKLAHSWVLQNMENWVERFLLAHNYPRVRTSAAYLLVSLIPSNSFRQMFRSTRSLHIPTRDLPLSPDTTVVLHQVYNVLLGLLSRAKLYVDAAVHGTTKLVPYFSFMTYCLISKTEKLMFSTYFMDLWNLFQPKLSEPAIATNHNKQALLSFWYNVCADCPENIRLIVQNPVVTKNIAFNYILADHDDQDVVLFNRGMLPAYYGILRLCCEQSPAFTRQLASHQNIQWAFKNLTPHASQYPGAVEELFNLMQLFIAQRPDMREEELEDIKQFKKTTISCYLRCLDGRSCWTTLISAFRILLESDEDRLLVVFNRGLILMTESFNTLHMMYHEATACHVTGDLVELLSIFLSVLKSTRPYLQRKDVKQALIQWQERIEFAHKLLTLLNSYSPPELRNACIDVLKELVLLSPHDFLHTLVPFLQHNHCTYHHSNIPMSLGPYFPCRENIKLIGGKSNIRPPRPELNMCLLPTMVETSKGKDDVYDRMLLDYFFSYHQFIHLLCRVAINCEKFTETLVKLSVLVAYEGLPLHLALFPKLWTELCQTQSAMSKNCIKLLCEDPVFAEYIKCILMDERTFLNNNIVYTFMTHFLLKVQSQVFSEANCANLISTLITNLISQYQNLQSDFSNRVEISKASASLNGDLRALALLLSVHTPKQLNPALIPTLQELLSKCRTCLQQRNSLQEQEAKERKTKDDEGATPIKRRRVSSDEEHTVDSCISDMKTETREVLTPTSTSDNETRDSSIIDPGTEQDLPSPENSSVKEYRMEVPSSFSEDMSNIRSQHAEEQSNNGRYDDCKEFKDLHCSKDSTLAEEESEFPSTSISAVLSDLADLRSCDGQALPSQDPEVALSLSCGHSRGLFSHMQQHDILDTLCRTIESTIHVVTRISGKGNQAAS

CC(c1ccccc1)N(C)C(=O)CCl (stereo not given)
inactive: [1] -0.323 | [2] -0.306 | [3] -0.0902 | [4] -0.413 | [5] -0.289
